Assay outcomes as filed in PubChem.
The list is not random: actives were taken first. Their share in the collection is about 3.5%.
Rv3671c inh = inhibitors of M. tuberculosis serine protease Rv3671c; AID 2606; 320,000 compounds, 0.048% hits; inhibition, % at 5.96 µM; P9WHR9; in the data active means inhibition above about 38%;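 further: extracellular domain of Rv3671c used as enzyme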
Mtb betalactam = beta-lactam sensitization of Mtb H37Rv; M. tuberculosis H37Rv growth with meropenem, percent inhibition; inhibition, % at 25 µM; 330,000 compounds, 0.27% hits; call rule not given here;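 further: growth measured after seven days incubation then overnight dye step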
UGM FP inh = inhibitors of M. tuberculosis UDP-galactopyranose mutase; inhibition, % at 10 µM; purified UGM, fluorescence polarization probe displacement; 320,000 compounds, 0.06% hits; in the data active means inhibition above about 10%, passing the limit was not always enough; inconclusive means no clear call, values can overlap the other calls
Target sequence (P9WIQ1 whole entry, looked up): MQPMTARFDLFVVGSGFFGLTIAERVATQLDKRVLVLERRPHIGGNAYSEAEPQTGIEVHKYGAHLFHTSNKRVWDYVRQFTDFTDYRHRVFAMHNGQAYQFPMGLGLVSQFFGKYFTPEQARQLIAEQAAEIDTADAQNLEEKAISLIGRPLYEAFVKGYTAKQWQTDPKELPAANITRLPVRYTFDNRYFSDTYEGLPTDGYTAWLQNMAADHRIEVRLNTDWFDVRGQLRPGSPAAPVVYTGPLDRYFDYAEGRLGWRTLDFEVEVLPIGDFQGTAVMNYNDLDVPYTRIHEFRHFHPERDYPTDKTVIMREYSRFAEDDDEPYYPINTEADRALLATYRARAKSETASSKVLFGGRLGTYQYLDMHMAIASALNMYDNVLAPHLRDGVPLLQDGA
FBA Mtb inh = inhibitors of M. tuberculosis fructose-bisphosphate aldolase; P9WQA3; purified M. tuberculosis FBA, fluorescence read-out; inhibition, % at 1 µM; 360,000 compounds, 2.3% hits; in the data active means inhibition above about 27%
GDH-TPI inh = GDH-TPI coupled enzyme inhibition counter-screen. AID 588335. inhibition, % at 4.8 µM. GDH-TPI coupled enzyme counterscreen, NADH absorbance. 360,000 compounds, 1.2% hits; in the data active means inhibition above about 30%
Of the large screens only hits and unclear results are named; the others gave an inactive call.

CC(=O)Nc1ccc2nc(-c3ccc(Br)o3)[nH]c2c1	none
O=C(Nc1nc2nccc(-c3ccccc3)n2n1)C(Cl)(Cl)Cl	FBA Mtb inh 172.8
CCCCNC(=O)c1cc2c(=O)n3cccc(C)c3nc2n(CCN2CCOCC2)c1=N	FBA Mtb inh 137
Cc1cccn2c(=O)c3cc(C#N)c(=N)n(CCN4CCOCC4)c3nc12	FBA Mtb inh 53 (no result: Rv3671c inh, Mtb betalactam, UGM FP inh)
CCOC(=O)c1[nH]c2ccc(OC)cc2c1NC(=O)c1ccc(OC)c(OC)c1	none
COCCCn1c(=N)c(C(=O)NCc2ccc3c(c2)OCO3)cc2c(=O)n3cccc(C)c3nc21	none (no result: Rv3671c inh, Mtb betalactam, UGM FP inh)
COc1cc2c(c(OC)c1OC)C(=O)C(=Cc1ccccc1)O2	GDH-TPI inh 35.8 (no result: Rv3671c inh, Mtb betalactam, UGM FP inh)
COc1ccc(N=C2S/C(=C\c3ccco3)C(=O)N2CC(C)C)cc1	none
COc1cc(C2Oc3cc(C4Oc5cc(O)cc(O)c5C(=O)C4O)ccc3OC2CO)ccc1O (stereo not drawn)	GDH-TPI inh 36
Cc1ccc(OCC(=O)Nc2cccc(S(=O)(=O)N3CCCCCC3)c2)c([N+](=O)[O-])n1	none
Cc1cc2[nH]c(=O)c(=O)[nH]c2cc1S(=O)(=O)NC1CCCCC1C (stereo not drawn)	FBA Mtb inh 31.7
CC1CCN(C(=O)CN(Cc2ccc(F)cc2)S(C)(=O)=O)CC1	none (no result: Rv3671c inh)
NC(=S)N/N=C1\c2ccccc2-c2c(C(=O)O)cccc21	none
Nc1ccc(C(=O)C(=O)c2ccc(N)cc2)cc1	GDH-TPI inh 38
CN(C)CCCN1C(=O)C(=O)/C(=C(/O)c2ccncc2)C1c1cccc(Br)c1 (stereo not drawn)	GDH-TPI inh 31
C=C1CCC[C@]2(C)C[C@H]3OC(=O)C(CNCC(OC)OC)[C@H]3CC12 (stereo partly drawn)	none
CCOC(=O)C(=CNc1ccc2c(c1)CCN2C(C)=O)C(=O)OCC	GDH-TPI inh 35
Cc1ccc(Cc2c(-c3ccc(C#N)cc3)nc3c(C)cc(Br)cn23)cc1	none (no result: Rv3671c inh, Mtb betalactam, UGM FP inh, GDH-TPI inh)
CCN(CC)c1nc(N)c2c(N)n(-c3ccccc3C)c(=S)c(C#N)c2c1C#N	GDH-TPI inh 44.0
CC1CCN(C2(O)C(=O)Nc3ccc([N+](=O)[O-])cc32)CC1 (stereo not drawn)	GDH-TPI inh 32
Cc1cccc(NNC(=O)C(=O)NNc2cccc(C)c2)c1	none
Cc1c(N2C(=O)/C(=C/c3ccccc3)SC2=S)c(=O)n(-c2ccccc2)n1C	GDH-TPI inh 38
COc1ccccc1OCc1nc(C#N)c(NCc2ccco2)o1	none
O=C(Nc1ccc2oc(-c3cccnc3)nc2c1)c1cc2ccccc2o1	none
Fc1ccc(-c2cc3nc(-c4ccccc4)cc(N4CCOCC4)n3n2)cc1	none
CCOC(=O)C(=CNc1ccc(S(N)(=O)=O)cc1)C(=O)OCC	GDH-TPI inh 41
CCN1C(=O)C(=O)N(CC(=O)Nc2ccccc2Oc2ccccc2)C1=O	none
CCCCNC(=O)c1cc2c(=O)n3cccc(C)c3nc2n(Cc2ccncc2)c1=N	FBA Mtb inh 151
COc1ccc(/C=N\NC(=S)SCN2C(=O)C3CCC(C)(C2=O)C3(C)C)cc1 (stereo not drawn)	GDH-TPI inh 46
Cc1cc(/C=N/NC(=O)c2ccccc2F)c(C)n1-c1ccccc1	none
O=C(CC(=O)c1c(F)cccc1Cl)c1ccccc1O	GDH-TPI inh 33
COC(=O)[C@H]1C[C@@]2(O)CN(S(=O)(=O)c3ccc(C)cc3)C[C@@]2(OC(=O)NC2CC2)C[C@H]1C(=O)OC	none (no result: Rv3671c inh, Mtb betalactam, UGM FP inh)
CCN(C(=O)CN1C(=O)S/C(=C\c2ccc(F)cc2)C1=O)C1CCS(=O)(=O)C1 (stereo not drawn)	GDH-TPI inh 36
Cc1ccc(S(=O)(=O)NN2C(=O)/C(=C/c3cccs3)SC2=S)cc1	GDH-TPI inh 31
O=C(O)CC1(CC(=O)Nc2cccc(C(=O)O)c2)CCCC1	none
Cn1cccc1/C=N/NC(=O)c1cc(-c2cccs2)nc2ccccc12	GDH-TPI inh 31.5
CN(C)c1ccc(/C=N/NC(=O)CCC(=O)NCc2ccccc2)cc1	GDH-TPI inh 32
Cc1c(/C=N/NC(=O)c2ccc(Br)o2)cnn1C	FBA Mtb inh 127
CN(C)c1ccc(/C=N\NC(=O)c2ccc(Cn3cc(Cl)cn3)cc2)cc1	GDH-TPI inh 35
Cc1cccc(Cl)c1OCCCn1ccnc1	none
COc1ccc(CNC(=O)CN(C(=O)c2csnn2)c2cccc3ccccc23)cc1	none
NC(=O)c1cc(C(=O)c2ccccc2Cl)c[nH]1	none
O=C(COC(=O)CCSc1ccccc1Cl)NCc1ccco1	none
CCOCCCn1c(C)nc2c(c1=O)c1nc3ccccc3nc1n2-c1ccc(C)cc1	none (no result: Mtb betalactam)
COc1ccc(/C=C2\SC(=O)N(CC(=O)N(C)C3CCS(=O)(=O)C3)C2=O)cc1 (stereo not drawn)	GDH-TPI inh 34
COc1ccc2oc(-c3ccccc3[N+](=O)[O-])cc(=O)c2c1	none
Cc1ccc(-c2nc3ncccc3o2)cc1NC(=O)c1ccco1	none
CSc1nc(NCCCO)c2c3c(sc2n1)CN(C)CC3	FBA Mtb inh 176
COc1cc2c(cc1OC)C(c1cc3cc4c(cc3[nH]c1=O)OCO4)N(C(=O)C1CC1)CC2 (stereo not drawn)	GDH-TPI inh 38
NC(=O)[C@@H]1CCCNc2c(I)cc([N+](=O)[O-])cc2C(=O)N[C@@H](CCC(=O)O)C(=O)N[C@@H](CO)C(=O)N1	GDH-TPI inh 35
COc1ccc2sc(-c3ccc(S(C)(=O)=O)cc3)c(C(=O)NCCCN3CCCC3=O)c2c1	GDH-TPI inh 32 (no result: UGM FP inh)
O=C(O)c1ccc(/C=N/NC(=S)NCCN2CCOCC2)cc1	GDH-TPI inh 46.3
Cn1cnc2c(N/N=C/c3cccs3)ncnc21	GDH-TPI inh 39.1
N#Cc1c(-c2cccs2)cc(-c2ccccn2)nc1N	FBA Mtb inh 78 (no result: Mtb betalactam)
CN(C)c1ccc(/C=N/NC(=O)CCCCCNC(=O)c2ccccc2)cc1	GDH-TPI inh 58
CCCSC1=C(C#N)C(c2ccc(Cl)cc2Cl)CC(=O)N1 (stereo not drawn)	none
CCOC(=O)C(=CNc1ccc(C#N)cc1)C(=O)OCC	none
COc1ccccc1NC(=O)c1cnc2n(c1=O)CCS2	GDH-TPI inh 37
C=C(C)c1cccc(C(C)(C)NC(=O)Nc2ccc(OC)nc2)c1	FBA Mtb inh 148
Cc1[nH]c2ccccc2c1CCNC(=O)c1c(N)no[n+]1[O-]	none
CC1=C(CC[C@@H](C)CO)OC2CC3C4CCC5CC(O)CCC5(C)C4CC(=O)C3(C)C12 (stereo partly drawn)	none
N#C/C(=C\c1ccc(OCC(N)=O)cc1)C(=O)NC1CC1	GDH-TPI inh 45
Cc1c(-c2cccc(NC(=O)c3cccs3)c2)nc2ncccn12	FBA Mtb inh active
CCOC(=O)c1ccccc1-c1cn2cc(Cl)ccc2n1	none
COc1cc(OC)c(/C=N/NC(=O)c2ccncc2)cc1Br	none
CCc1cc(=O)oc2cc(OCC(=O)NCCCN3CCCC3=O)ccc12	none
FC(F)(F)c1cc(-c2ccc(Cl)cc2)nc2ncnn12	FBA Mtb inh 142.5
COc1ccc2[nH]c(C(=O)N/N=C/c3ccccc3OC)cc2c1	GDH-TPI inh 38.1
CCN(C(=O)c1cc(S(=O)(=O)N2CCOCC2)cn1C)c1cccc(C)c1	none
COC(=O)c1ccc(COc2ccc(C=O)cc2OC)o1	none
O=C(N/N=C/c1cccc(C(F)(F)F)c1)c1cc2c(s1)-c1ccccc1CC2	none
CCC(C)(C)NC(=O)CCCSc1nc2ccccc2s1	none
CC(=O)Nc1ccc(S(=O)(=O)Nc2nc3ccccc3nc2N2CCCCCC2)cc1	GDH-TPI inh 33
